# From PubChem
# Sampled rows, rich in hits. Any-hit rate of the full collection: about 7.6%.
# hERG WT inh = inhibitors of human wildtype KCNH2 potassium channel; Q12809; U2OS, BacMam KCNH2, thallium flux FluxOr; stronger effect = lower value; activity change, % at 1.84 µM; 340,000 compounds, 0.37% hits; AID 720551;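 active = maximum activity change below -70%; inconclusive = maximum activity change between -70% and -50%; inactive = maximum activity change above -50%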; note: % is set by controls: 0 for no effect and ±100 for the full control effect
# Target sequence (Q12809 whole entry, looked up): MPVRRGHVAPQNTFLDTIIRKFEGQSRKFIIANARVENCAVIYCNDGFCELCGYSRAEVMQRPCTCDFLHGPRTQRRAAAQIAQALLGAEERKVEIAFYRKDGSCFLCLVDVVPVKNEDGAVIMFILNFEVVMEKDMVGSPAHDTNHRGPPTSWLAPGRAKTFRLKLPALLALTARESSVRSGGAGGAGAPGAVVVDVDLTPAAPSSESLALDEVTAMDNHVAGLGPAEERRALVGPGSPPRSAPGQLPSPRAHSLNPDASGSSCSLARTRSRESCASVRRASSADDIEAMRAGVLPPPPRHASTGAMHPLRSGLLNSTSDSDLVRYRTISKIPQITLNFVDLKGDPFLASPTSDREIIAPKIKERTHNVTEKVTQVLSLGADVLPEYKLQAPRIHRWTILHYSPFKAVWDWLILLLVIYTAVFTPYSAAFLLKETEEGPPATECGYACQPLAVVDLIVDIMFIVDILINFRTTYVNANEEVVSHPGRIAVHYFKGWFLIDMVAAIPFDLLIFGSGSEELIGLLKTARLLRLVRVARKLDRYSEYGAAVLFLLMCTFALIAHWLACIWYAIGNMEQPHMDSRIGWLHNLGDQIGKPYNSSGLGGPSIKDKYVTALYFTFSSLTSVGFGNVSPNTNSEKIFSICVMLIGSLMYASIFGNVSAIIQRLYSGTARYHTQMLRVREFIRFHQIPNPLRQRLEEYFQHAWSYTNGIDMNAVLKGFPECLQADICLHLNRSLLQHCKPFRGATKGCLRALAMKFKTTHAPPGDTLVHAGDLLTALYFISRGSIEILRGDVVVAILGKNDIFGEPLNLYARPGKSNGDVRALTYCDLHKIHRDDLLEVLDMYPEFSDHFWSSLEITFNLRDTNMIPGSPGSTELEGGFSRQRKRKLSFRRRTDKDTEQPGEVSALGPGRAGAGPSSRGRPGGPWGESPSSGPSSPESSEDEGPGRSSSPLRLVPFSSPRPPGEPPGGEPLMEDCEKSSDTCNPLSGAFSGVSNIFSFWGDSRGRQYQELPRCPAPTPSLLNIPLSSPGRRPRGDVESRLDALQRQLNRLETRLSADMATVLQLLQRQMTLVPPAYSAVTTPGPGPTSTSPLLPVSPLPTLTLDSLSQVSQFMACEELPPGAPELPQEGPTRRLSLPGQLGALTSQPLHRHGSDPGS
#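 U2OS cells were transduced with wild-type KCNH2 virus (2.03 x 10^8 / mL) for 4 h at room temperature, then cultured overnight at 37 C. Thallium flux was read with FluxOr dye. Rate constants were normalized to DMSO controls.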
# MCF10A rerep = inducers of DNA re-replication in MCF 10A breast cells; MCF 10A DNA re-replication, Hoechst nuclear intensity, 48 h; 350,000 compounds, 2.9% hits; Potency, µM (doses to about 46.1 µM), for the others: at the top dose activity, positive = re-replication, most hits filed as activators; AID 624296; note: potency is the fitted concentration of half-maximal effect; % of control where 0% means no effect; nearly all actives have a fitted effect of over 50% in size
# SW480 rereplic = DNA re-replication induction in SW480 cells | SW480 DNA re-replication, Hoechst DNA content imaging, 48 h | Potency, µM (titrated, usually from 46.1 µM), inactives show top-dose re-replication activation, hits mostly activators | 340,000 compounds, 1.8% hits | AID 624297; note: potency is the fitted concentration of half-maximal effect; % of control where 0% means no effect; nearly all actives have a fitted effect of over 55% in size
#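 Readout is total intensity of Hoechst-stained nuclei, excited at 405 nm and collected at 500-530 nm. Compound treatment lasted 48 hr at 37 C in 5% CO2 before staining.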
# KB-3-1 cytotox = kills parental KB-3-1 adenocarcinoma cells; KB-3-1 viability, CellTiter-Glo ATP luminescence, 72 h; Potency, µM (series often up to 46.1 µM), hits mostly cytotoxic; 400,000 compounds, 1.4% hits; AID 1347075; note: potency is the fitted concentration of half-maximal effect; % is set by controls: 0 for no effect and ±100 for the full control effect; nearly all actives have a fitted effect of over 60% in size
#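 Parental KB-3-1 viability, qHTS format: 72 h compound exposure, 37 °C; CellTiter-Glo; media-only wells and DMSO plates as controls; concentration-effect fits on corrected data.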
# KB-V1 MDR tox = KB-V1 MDR subline cytotoxicity; KB-V1 MDR cells viability, CellTiter-Glo, 72 h; Potency, µM (series often up to 46.1 µM), actives largely listed as cytotoxic; 400,000 compounds, 3.4% hits; note: potency is the fitted concentration of half-maximal effect; % is set by controls: 0 for no effect and ±100 for the full control effect; nearly all actives have a fitted effect of over 60% in size
#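 qHTS viability screen in drug-selected KB-V1 MDR cells: 72 h compound treatment at 37 degrees C, ATP luminescence end point.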
# KCNH2 3.1 block = inhibitors of human KCNH2 3.1 potassium channel isoform; U2OS KCNH2 3.1, thallium flux FluxOr; stronger effect = lower value; activity change, % (tested at about 1.8 µM); 340,000 compounds, 0.95% hits;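 active = maximum activity change below -70%; inconclusive = maximum activity change from -70% to -50%; inactive = maximum activity change above -50%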;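 note: thallium influx rate constant from kinetic fluorescence after stimulation buffer; % is set by controls: 0 for no effect and ±100 for the full control effect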
#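 Normalized rate constant (relative to positive and negative DMSO controls) derived from a 2 min kinetic fluorescence read after stimulation; U2OS cells expressing the 3.1 isoform via virus at 1.77 x 10^8 /mL.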
# * hit, by the source's call; i = inactive; u = inconclusive; x = no result shown; ! = repeats disagree; [ ] = remark or other dose. Unless noted, calls come from the whole dose curve; as a rule, active = well fitted curve in the direction sought with a large enough effect; inconclusive = small, poorly fitted or top-dose-only effect, or another doubt; inactive = no such curve, though single readings can be large; an effect the other way counts as inactive or inconclusive.
SMILES,hERG WT inh,MCF10A rerep,SW480 rereplic,KB-3-1 cytotox,KB-V1 MDR tox,KCNH2 3.1 block
CC(=O)c1c(C)[nH]c(C(=O)N2CCc3ccccc32)c1C,0,2%,1%,i,i,0
O=[N+]([O-])c1ccc(Sc2cc[n+]([O-])c3ccccc23)c([N+](=O)[O-])c1,7,19%,0.82µM*,i,u,-13
Cc1ccc(-n2ncc3c(SCc4cccnc4)ncnc32)c(C)c1,0,11%,2%,i,5.8µM*,0
N#CCCn1nc(-c2ccccc2)cc1Nc1ccccc1NC(=O)C(F)(F)F,-15,-2%,0%,i,21µM*,-11
CN(C)c1ccc(/C=C/CNC[C@H]2O[C@@H](n3ccc(N)nc3=O)[C@H](O)[C@@H]2O)cc1,-8,x,x,i,i,15
CC(C)/C=C1\CC/C(=C\c2cccnc2)C1=O,-7,2%,3%,i,i,6
CCCCn1c2c(c(=O)n(C)c1=O)C(c1ccc(OC)cc1)N1CCCCCC1=N2 (stereo not drawn),-5,0%,-4%,i,i,-75*
CCN(CC)C(=O)c1cccc(-c2csc(C(C)(O)c3ccc(OC)cc3)n2)c1 (stereo not drawn),x,x,x,12µM*,u,x
COc1ccc(C(=O)/C=C2/C(=O)Nc3ccccc32)cc1,-2,9.2µM*,u,u,i,-10
CCOC(=O)/C=C1\CN(Cc2cc(OC)c(OC)c(OC)c2)S(=O)(=O)c2ccc(C(F)(F)F)cc21,-17,1%,u,u,u,3
COc1ccc(-c2nnc(CSc3nc4ccccc4c(=O)n3CC(C)C)o2)cc1OC,-29,-1%,3%,i,21µM*,10
CCOC(=O)c1nnn(CC(=O)N2N=C(c3ccc(Cl)cc3)CC2c2ccc(OC)cc2)c1C(=O)OCC (stereo not drawn),-76*,1%,0%,i,i,u
COc1ccc(C(=O)NCCc2cc3c(OC)ccc(OC)c3[nH]c2=O)cc1OC,-4,4%,6%,i,u,x
Cc1nc2ccc(NC(=O)Cc3ccc4c(c3)OCCO4)cc2s1,-2,9%,-53%,i,15µM*,-13
COc1ccc(O)c(-c2nc(N)nc(N)n2)c1,2,7.3µM*,u,u,i,9
Cc1ccc(-c2nc(CS(=O)CC(=O)NCc3ccccc3Cl)c(C)o2)cc1 (stereo not drawn),x,x,x,i,i,x
COc1ccc(C(=O)NCCSC2CCCCC2)cc1,-18,-1%,1%,i,u,-112*
COc1cc2c(=O)n(Cc3ccccc3)c(=O)n(CC(=O)NCC3CCCO3)c2cc1OC (stereo not drawn),-11,-2%,-3%,i,21µM*,6
CCOCCCN(C)C1CCN(C(=O)c2oc3ccccc3c2NC(=O)Cc2ccc(F)cc2)CC1,-107*,14%,156%,i,i,-83*
C=C1C(=O)[C@@]23[C@H](O)C[C@@H]4C(C)(C)CC[C@H](O)[C@]4(C)[C@@H]2C[C@H](O)[C@@H]1[C@H]3O,-4,6.5µM*,2.6µM*,u,u,15
Cc1ccc(Cn2ccc(NC(=O)c3c(-c4ccccc4Cl)noc3C)n2)cc1,0,-3%,0%[9.22 µM],i,i,1
Brc1ccc(-c2nnc(-c3ccccc3)c(N3CCSCC3)n2)cc1,9,6%,-3%,i,u,-12
CCN1CNC(=S)N(Cc2ccccc2)C1,3,-5%,1%,i,i,3
COc1ccc(-c2c(C#N)c(N)nc3sc(C(=O)c4ccccc4)c(N)c23)cc1,0,u,-3%,i,4.1µM*,3
O=C(NCC1CCCO1)c1nn2c(c1Cl)NC(c1ccc(F)cc1)CC2C(F)(F)F (stereo not drawn),1,11%,-7%,i,u,3
SMILES,hERG WT inh,MCF10A rerep,SW480 rereplic,KB-3-1 cytotox,KB-V1 MDR tox,KCNH2 3.1 block
COc1cc(C(=O)CCN2CCC(c3ccccc3)C2)cc(OC)c1OC (stereo not drawn),-13,3.7µM*,u,i,i,-21
CSCCC(N=C1NS(=O)(=O)c2ccccc21)C(=O)N1CCCC(C(N)=O)C1 (stereo not drawn),-6,0%,3%,i,i,-19
CC(=O)Nc1ccc(-c2ccnc3c2CC(C(=O)NCc2cccc(Cl)c2)O3)cc1 (stereo not drawn),x,x,x,3.3µM*,u,x
Cc1nc2ccc(NS(=O)(=O)c3ccc(F)cc3F)cc2s1,-15,4%,0%,u,4.1µM*,-42
CC(O)(c1cccnc1)c1nc(-c2ccc3c(c2)OCO3)cs1 (stereo not drawn),x,x,x,i,u,x
CCN1CCN(Cc2ccc(NC(=O)c3ccc(C)c(NC(=O)c4c[nH]c5cc(C(F)(F)F)ccc5c4=O)c3)cc2C(F)(F)F)CC1,-19,12µM*,1.8µM*,2.3µM*,u,5
COc1ccccc1Cn1c(=S)[nH]c2cc(C(=O)NCCN(C)C)ccc2c1=O,-3,8%,u,i,i,7
Cc1nn(-c2ccccc2)c(NC(=O)c2cccs2)c(-c2ccccc2)c1=O,-5,2%,-3%,i,i,0
COC(=O)CCSc1cc(NCCCOC(C)=O)c([N+](=O)[O-])c2nonc12,x,x,x,i,i,x
Cc1ccc(Cn2nc(C)c(NC(=O)CCCn3nc(C)c([N+](=O)[O-])c3C)c2C)cc1,-9,-3%,-67%,i,9.2µM*,-15
CCOC(=O)[C@]12CCC=C1N(Cc1cccc3ccccc13)C(=O)[C@H](CC(=O)NCCC(C)C)C2,x,x,x,u,16µM*,x
O=C(CSc1nnc(-c2ccc3c(c2)OCO3)n1-c1ccccc1)c1ccccc1,22,-3%,-2%,i,8.2µM*,4
CCN1CCCc2cc(CN(CCN3CCOCC3)C(=S)Nc3cccc(C)c3)ccc21,-7,5%,26%,u,i,2
CC1=C/C(=N\OS(=O)(=O)c2ccccc2)C(C)=CC1=O,0,4µM*,4.1µM*,13µM*,5.8µM*,-12
O=C(Nc1cc(Cl)ccc1-n1cncn1)c1ccc([N+](=O)[O-])o1,2,u,21µM*,13µM*,u,-6
